This is a sample that favours compounds with a hit; in the whole collection about 2.4% have one here.
Cruzain Triton: qHTS Assay for Promiscuous and Specific Inhibitors of Cruzain (with detergent); Cruzipain (Trypanosoma cruzi), P25779; actives 0.43% (n = 200,000); Potency, µM, inactives show max response, negative = inhibition, hits mostly inhibitors; purified cruzain, Z-FR-AMC fluorescence, 0.01% Triton;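 also: plate controls were neutral wells for no effect and buffer without enzyme for full effect; nearly all actives have a fitted effect of over 40% in size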
Target sequence (P25779 123-467 limits assumed): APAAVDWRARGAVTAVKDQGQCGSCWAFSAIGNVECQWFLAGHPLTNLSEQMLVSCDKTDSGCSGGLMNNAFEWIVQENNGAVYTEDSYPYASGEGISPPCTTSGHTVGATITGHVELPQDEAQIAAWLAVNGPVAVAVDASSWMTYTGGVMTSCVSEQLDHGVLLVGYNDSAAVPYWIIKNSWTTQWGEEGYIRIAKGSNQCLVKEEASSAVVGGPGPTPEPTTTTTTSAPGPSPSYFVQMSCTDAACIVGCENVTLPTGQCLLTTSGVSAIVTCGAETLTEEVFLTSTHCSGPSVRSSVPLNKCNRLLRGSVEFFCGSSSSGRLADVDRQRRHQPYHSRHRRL
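Cruzain (1.5 nM) preincubated 15 min at RT with compound in 100 mM sodium acetate pH 5.5, 5 mM DTT, 0.01% Triton X-100. Reaction started with 2 uM Z-FR-AMC; AMC fluorescence (ex 360/em 450 nm) change over 60 s gave rate.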
Cruzain inh noDet: qHTS Assay for Promiscuous and Specific Inhibitors of Cruzain (without detergent); actives 2.3% (n = 200,000); Potency, µM, for inactives: max response, negative = inhibition, most hits filed as inhibitors; purified cruzain, Z-FR-AMC fluorescence, no detergent; Cruzipain (Trypanosoma cruzi), P25779;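 also: plate controls were enzyme without inhibitor for no effect and buffer without enzyme for full effect; nearly all actives have a fitted effect of over 40% in size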
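Detergent-free condition (0.00005% Triton X-100) in acetate buffer pH 5.5 with DTT. 1.5 nM enzyme and compound were pre-mixed 15 min, then 2 uM Z-FR-AMC substrate added; reaction progress from fluorescence change between first and third reads (60 s).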
* marks the source's active call; other numbers are inactive results; ? = inconclusive. Calls follow the shape of the dose curve; as a rule, active = well fitted curve in the direction sought with a large enough effect; inconclusive = small, poorly fitted or top-dose-only effect, or another doubt; inactive = no such curve, though single readings can be large; an effect the other way counts as inactive or inconclusive. Potency is read from the fitted curve at half-maximal effect.

SMILES | Cruzain Triton | Cruzain inh noDet
CCCn1c(C)cc(/C=C(\C#N)C(=O)OCC(=O)Nc2ccc(OC)c(Cl)c2)c1C | -9.8% | -11.8%
CCOC(=O)c1c(NC(=O)Nc2cccc(Cl)c2)sc(C)c1C | -0.4% | 25.1µM*
Cc1cccc(NC(=O)c2ccc(-c3ccccc3)s2)c1 | -10.1% | -22.3%
CCOc1ccc(/C=C/c2nc(C#N)c(N3CCCCC3)o2)cc1 | 1.2% | -2.4%
Cc1ccc(C)c(/C(=N\N=C(N)N)C2CC2)c1 | 0.1% | -11.5%
N#Cc1c(N)nc(SCC(=O)C23CC4CC(CC(C4)C2)C3)c(C#N)c1-c1ccc(Cl)cc1 | 2.8% | 3.98µM*
COc1ccc(-n2c(SCC(=O)Nc3ccc([N+](=O)[O-])cc3OC)nc3ccccc32)cc1 | -0.9% | 7.94µM*
CN(C)c1ccc(/C=C/C(O)=C2/C(=O)N(C)C3(C)CC2c2ccccc2O3)cc1 (stereo not given) | -9.4% | 20µM*
Cc1ccc2oc3c(c(=O)c2c1)C(c1cccc(Br)c1)N(Cc1ccco1)C3=O (stereo not given) | 7.1% | 25.1µM*
COC(=O)c1c(NC(=S)Nc2ccccc2Cl)sc(C)c1C | -3.2% | 12.6µM*
COc1cc2c(cc1NC(=O)CN1CCN(S(=O)(=O)c3ccc(C)cc3)CC1)oc1ccccc12 | 0.3% | 7.94µM*
CN1CCN(S(=O)(=O)c2cccc(C(=O)Nc3sc4c(c3-c3nc5ccccc5[nH]3)CCCC4)c2)CC1 | -6.1% | 15.8µM*
CC1CCc2nc(NC(=O)c3ccc(S(=O)(=O)N4CCCc5ccccc54)cc3)sc2C1 (stereo not given) | -4.6% | 7.94µM*
Cc1ccc(C2c3[nH]c4ccccc4c3CCN2C(=O)Nc2ccc(C)c(C)c2)cc1 (stereo not given) | 0.9% | ?
O=C(NC(=S)Nc1ccccc1N1CCOCC1)c1ccc(-c2cccc(Cl)c2)o1 | -0.8% | ?
C[C@@]12CC[C@@H]3[C@H](CCC4=CC(=O)CC[C@]43C)[C@@H]1CC[C@@H]2C(=O)COS(=O)(=O)c1ccc(Br)cc1 | 1.3% | 7.3%
N#C/C(=C(\O)C(=O)O)c1ccc(-c2cccc3ccccc23)cc1 | 4.8% | 4.6%
Cc1ccc(OCC(=O)Nc2ccc(-c3nc4ccc(C)cc4o3)cc2)cc1 | 1.0% | 25.1µM*
CC(=O)c1ccc(NC(=O)c2ccc(-c3nc(CSc4ccccc4)c(C)o3)cc2)cc1 | -2.4% | 10µM*
Cc1cc(C)nc(SCC(=O)N/N=C\C(Br)=C\c2ccccc2)n1 | -7.1% | 6.1%
COc1ccc([N+](=O)[O-])cc1NC(=O)CSc1nncn1-c1ccccc1 | -4.6% | -12.2%
Cc1cc2oc3c(c(=O)c2cc1C)C(c1cccc(Br)c1)N(Cc1ccco1)C3=O (stereo not given) | -3.1% | ?
CCC(Sc1nnc(C)n2c1cc1occc12)C(=O)Nc1ccccc1OC (stereo not given) | -0.1% | -3.8%
CCc1ccc(NC(=O)c2ccc(F)c(S(=O)(=O)N3CCc4ccccc4C3)c2)cc1 | 0.6% | ?
Cc1ccc(NC(=O)c2cc(S(=O)(=O)N3CCc4ccccc43)cn2C)c(Cl)c1 | -3.2% | -4.9%
SMILES | Cruzain Triton | Cruzain inh noDet
Cc1nc2cc(C(=O)OCC(=O)NC34CC5CC(CC(C5)C3)C4)ccc2n1-c1ccccc1 | -6.5% | -10.4%
O=C(O)CCn1cnc2c(=S)nc[nH]c21 | 1.8% | -0.1%
Cc1cccc(C(=O)Nc2ccc3oc(-c4ccncc4)nc3c2)c1 | 25.1µM* | ?
CC1=Nn2c(nnc2-c2cc(-c3ccccc3)n[nH]2)SC1 | -0.5% | 6.1%
Cn1c(=O)c(C(=O)COC(=O)c2cc(-c3ccccc3)nc3ccccc23)c(N)n(Cc2ccccc2)c1=O | -0.2% | 10µM*
CC1(C)[C@@H]2CC[C@@]1(CS(=O)(=O)Nc1ccccc1)C(=O)C2 | 7.8% | 3.6%
CC1CCC(C(C)C)[C@H](O)C1 (stereo not given in full) | 7.1% | -2.7%
Cc1ccc(NC(=O)Cn2c(=O)n(CCC(=O)N3CCc4ccccc4C3)c(=O)c3ccccc32)c(C)c1 | -3.7% | 0.6%
O=C1/C(=C/c2ccccc2)NC(=S)N1C(c1ccccc1)c1ccccc1 | -3.4% | 20µM*
Cc1ccc(C)c(Cn2c3ccccc3c3cnn(CC(=O)NC(C)CCc4ccccc4)c(=O)c32)c1 (stereo not given) | 0.3% | 5.3%
Cc1ccc(Cl)cc1N1CCN(C(c2ccc(F)cc2)c2nnc(-c3ccccc3)o2)CC1 (stereo not given) | -0.6% | 6.31µM*
COc1ccc(CNC(=O)Cn2ccc3cc(S(=O)(=O)N4CCCCC4)ccc32)cc1OC | -5.9% | ?
COc1ccc(OCC(=O)N(C)Cc2ccccc2)cc1 | 4.4% | -0.3%
O=C(CCC1N=C2c3ccccc3N=C(SCc3ccccc3F)N2C1=O)NC1CCCCC1 (stereo not given) | 1.4% | -7.0%
CSCCC(NC(=O)c1ccc(Cl)cc1)C(=O)OCC(=O)Nc1cc(Cl)ccc1C#N (stereo not given) | 25.1µM* | -28.7%
CCc1ccc(NC(=O)CC2C(=O)N(c3cccc(OC)c3)C(=O)N2Cc2ccc(F)cc2)cc1 (stereo not given) | -8.3% | 3.4%
O=C(COc1ccc(Br)cc1)Nc1ccc(-c2nnc(-c3ccco3)o2)cc1 | 4.9% | 10µM*
Cc1ccc(-c2cc(N)n3nc(-c4ccc(C)cc4)cc3n2)cc1 | -1.3% | ?
CSc1nc(N)nc(SCC(=O)C23CC4CC(CC(C4)C2)C3)c1C#N | -4.3% | -15.6%
COc1ccc(-c2cc3ccccc3c(=O)o2)cc1 | -0.5% | 22.9%
COc1ccccc1C(=O)NCC(=O)OCC(=O)c1ccc2c(c1)-c1ccccc1C2 | ? | 10µM*
CCc1ccc2occ(CC(=O)Nc3c(C(=O)Nc4ccc(C)cc4)oc4ccccc34)c2c1 | 0.4% | -13.1%
CCOc1cc(/C=N/NC(N)=O)ccc1OC(=O)c1ccc(C)cc1 | -3.4% | 4.1%
COc1ccc2nc(NC(=O)CCc3nc(-c4ccccc4F)no3)sc2c1 | 0.4% | 7.94µM*
Cn1cc(C(=O)NCc2ccccc2)c(=O)c2cc(S(=O)(=O)N3CCCCCC3)ccc21 | -0.2% | -2.7%
SMILES | Cruzain Triton | Cruzain inh noDet
COc1ccc(OC)c(C(=O)COC(=O)CNC(=O)c2ccccc2)c1 | 14.1µM* | 12.6µM*
O=c1c2ccccc2nc(SCc2ccc([N+](=O)[O-])cc2)n1-c1ccc(Cl)cc1 | -1.9% | 12.6µM*
COc1ccccc1N1CCNCC1 | 2.6% | 9.7%
CCOC(=O)c1sc(NC(=O)c2ccccc2OC)nc1C | -5.8% | 5.1%
CCCOc1ccc(CNC(=O)Cn2cc3c(n2)-c2c(oc(C(=O)N4CCOCC4)c2C)CC3)cc1 | -7.1% | ?
O=C1C=CC(=O)c2c(O)cccc21 | -19.8% | 7.94µM*
COc1ccc2nc(NC(=O)Cc3cccs3)sc2c1 | 0.3% | -13.2%
Cc1cccc(-n2cc(-c3ccccc3)c3c(NC(C)C)ncnc32)c1 | -3.0% | -1.4%
CC(C)NC(=S)N/N=C/c1sc(N2CCCCC2)nc1-c1cccs1 | -7.1% | 31.6µM*
COc1ccc(S(=O)(=O)n2nc(OC(=O)c3cccs3)cc2N)cc1 | ? | 12.6µM*
CC(C(=O)N(C)C)N(C#N)c1nc(N(C)C)nc(N(C)C)n1 (stereo not given) | 2.2% | -12.9%
O=C(NC(=S)Nc1ccccc1N1CCCCC1)c1ccc(-c2cccc([N+](=O)[O-])c2)o1 | 2.3% | 5.01µM*
Cc1oc(/N=C/c2ccccc2O)c(C#N)c1C | 1.7% | 3.4%
COc1ccc(C)cc1NC(=O)CN1CCN(S(=O)(=O)c2ccc(Cl)cc2)CC1 | -1.6% | 24.7%
CC1CCN(c2ccc(-c3cccc(NS(=O)(=O)c4cccs4)c3)nn2)CC1 | -5.1% | ?
COc1ccc(-c2nc(-c3ccccc3)nc(Cl)c2C#N)cc1 | 6.0% | -0.5%
CCOc1ccc(C2C(C#N)=C(N)Oc3c2c(=O)oc2ccccc32)cc1 (stereo not given) | -5.0% | -15.8%
CC1=C(c2ccc(C)c(C)c2)S(=O)(=O)N(Cc2ccc(C(=O)NCc3ccccc3F)cc2)C1=O | -3.1% | 25.1µM*
Cc1ccccc1Nc1nc(-c2sc(NC(=O)c3ccc([N+](=O)[O-])cc3)nc2C)cs1 | 6.4% | 10µM*
Cc1ccccc1Nc1nc(=O)c2cc([N+](=O)[O-])ccc2s1 | -0.8% | -17.8%
